# Rows were chosen to be rich in hits. Some 18% of all compounds tested hit in one or more screens of this group.
# TDP1 block = TDP1 (human) enzyme inhibition. Q9NUW8. recombinant TDP1, AlphaScreen DNA substrate cleavage. Potency, µM (doses to about 130 µM), most hits filed as inhibitors. 350,000 tested, 0.28% active. AID 485290; also: nearly all actives have a fitted effect of over 40% in size
#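 Signal: AlphaScreen proximity between streptavidin donor and anti-FITC acceptor beads on intact substrate. Reaction: Tdp1 1 nM, substrate 15 nM final, 5 min RT after 15 min compound preincubation.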
# TDP1 cell CPT = DT40-hTDP1 cell growth loss with CPT; chicken DT40 Tdp1-/-;hTDP1 cells + 20 nM CPT, ATP luminescence, 48 h; Potency, µM (titrated, usually from 46.2 µM), hits mostly inhibitors; 420,000 tested, 12% active; also: nearly all actives have a fitted effect of over 55% in size
#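 Chicken DT40 Tdp1-/- cells stably complemented with human TDP1 were seeded at 400 cells/well in medium containing 20 nM camptothecin, exposed to pin-transferred compounds, and grown at 37 °C for at least 48 hr. Viability was read as ATP luminescence.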
# PLK1 PBD block = inhibitors of human PLK1 polo-box domain binding; P53350; Plk1 PBD binding of FITC phosphopeptide, fluorescence polarization; Potency, µM, most hits filed as inhibitors; 360,000 tested, 2.8% active; also: series mostly up to about 57 µM; nearly all actives have a fitted effect of over 65% in size
# VDR inh = inhibitors of human vitamin D receptor; P11473; VDR-SRC2-3 peptide fluorescence polarization, 2 h; Potency, µM, actives largely listed as inhibitors; 400,000 tested, 0.93% active; AID 504847
# Target sequence (P11473 whole entry, looked up): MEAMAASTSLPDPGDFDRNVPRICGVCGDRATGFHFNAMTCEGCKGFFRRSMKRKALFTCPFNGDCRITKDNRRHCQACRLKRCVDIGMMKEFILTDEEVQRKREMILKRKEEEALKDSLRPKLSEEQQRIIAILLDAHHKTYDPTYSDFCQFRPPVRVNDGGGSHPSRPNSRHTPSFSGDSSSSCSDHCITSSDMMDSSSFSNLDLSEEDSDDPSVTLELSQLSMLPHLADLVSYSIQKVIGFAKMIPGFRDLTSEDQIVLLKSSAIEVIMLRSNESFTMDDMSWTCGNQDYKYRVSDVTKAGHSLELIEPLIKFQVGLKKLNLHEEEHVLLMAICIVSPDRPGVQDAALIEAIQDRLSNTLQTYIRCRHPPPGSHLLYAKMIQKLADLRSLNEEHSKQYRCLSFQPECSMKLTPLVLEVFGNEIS
#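 Signal is fluorescence polarization, reporting how far test compounds block the interaction of VDR with the SRC2-3 coregulator peptide after a 2 h room-temperature incubation.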
# DT40 TDP1 no CPT = qHTS for Inhibitors of human tyrosyl-DNA phosphodiesterase 1 (TDP1): qHTS in cells in absence of CPT. DT40 Tdp1-/- hTDP1 cells, no CPT, ATP luminescence, 48 h. Potency, µM (top dose mostly 46.2 µM), actives largely listed as inhibitors. 420,000 tested, 15% active; also: nearly all actives have a fitted effect of over 55% in size
#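 Readout: luminescence from CellTiter-Glo after 30 min in the dark at RT. Cells: DT40 Tdp1-/- with stable hTDP1, 400/well. Exposure: compounds alone, ≥48 hr, 37 °C.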
# GCN5L2 inh = inhibitors of human GCN5L2 histone acetyltransferase; Q92830; GCN5L2 HAT assay, ThioGlo1 CoA-SH fluorescence; Potency, µM (highest dose often 58.9 µM), hits mostly inhibitors; 390,000 tested, 0.21% active
#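 GCN5L2 (20nM final) in 50mM HEPES, 0.1mM EDTA pH 7.5, 0.01% Tween-20 was preincubated 15 min at room temperature with compound, then given ThioGlo1 (50uM), H3(1-25) peptide (75uM) and acetyl-CoA (70uM); CoA-thiol fluorescence (Ex340/Em540) was read at 0 and 20 min.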
# Hits are given with their value; – = inactive; ? = inconclusive; · = no result given; [ ] = another dose, or the depositor's remark. Calls follow the shape of the dose curve; as a rule, active = well fitted curve in the direction sought with a large enough effect; inconclusive = small, poorly fitted or top-dose-only effect, or another doubt; inactive = no such curve, though single readings can be large; an effect the other way counts as inactive or inconclusive.
SMILES,TDP1 block,TDP1 cell CPT,PLK1 PBD block,VDR inh,DT40 TDP1 no CPT,GCN5L2 inh
COc1ccccc1C(=O)COC(=O)c1ccccc1O,–,–,–,–,–,–
COCc1c(C(=O)N2CCN(C3CCCC3)CC2)cnn1-c1ncc2c(n1)-c1ccccc1CCC2,·,–[9.04 µM],·,·,–,·
O=C(c1sc(N2CCOCC2)nc1-c1ccccc1)N1CCCCC1,–,–,–,–,?,–
CC(C)CNCC(=O)N1c2ccccc2Sc2ccccc21,–,16.4µM,–,–,?,–
CCCc1nc2cccnc2n1C1CCN(C(=O)CC2NC(=O)c3ccccc32)CC1 (stereo not drawn),·,–,·,·,–,·
CN(C)c1ccc(/C=[N+](\[O-])C2N(c3ccccc3)C(=S)SC2(C)C)cc1 (stereo not drawn),–,?,–,–,–,–
COC(=O)c1ccc(C2Nc3c(C)cccc3-c3cc(C)nn32)cc1 (stereo not drawn),–,?,·,–,16µM,–
Cc1ccc(C)c(C(=O)C[n+]2cccc(Br)c2)c1,·,–,·,·,?,·
Cc1cc2c(SCC(=O)NC3CCCC3)ncnc2s1,·,–,–,–,–,–
Cc1ccc(CNC(=O)c2ccc3c(c2)N(Cc2ccccc2Cl)C(=O)CS3)cc1,–,?,·,–,?,–
Cc1cccc(Cn2c(CN3CCC(C(=O)NCCc4ccccc4)CC3)cc3ccccc32)c1,–,?,·,–,18µM,–
CCc1ccc(C(C(=O)NC2CCCC2)N(C(=O)/C=C/C(=O)Nc2cc(C)on2)c2ccccc2C)cc1 (stereo not drawn),–,16µM,–,–,16µM,–
O=C(NC1c2ccccc2-c2ccccc21)c1ccco1,–,–,21.2µM,–,–,–
Cc1ccc(O)c(NC(=O)c2cccc(NC(=O)c3ccco3)c2)c1,–,?,–,–,23.1µM,–
COc1ccc(CSCC(=O)Nc2ccccc2)cc1[N+](=O)[O-],·,–,–,–,–,–
Cc1ccc(-n2nc3c(c2NC(=O)c2ccc4c(c2)OCO4)CS(=O)(=O)C3)cc1C,–,–,–,–,–,–
COc1ccc(-n2ncc3c(SCC(=O)OC(C)C)ncnc32)cc1,·,–,–,·,?,·
Cc1ccc(/C=C2\CCCC3=C2NC(=S)NC3c2ccc(C)cc2)cc1 (stereo not drawn),–,–,?,?,?,–
Cc1cccc(-c2nc(SCC(=O)Nc3ccc4c(c3)OCCO4)c(-c3ccccc3)[nH]2)c1,–,?,·,–,21µM,–
COCCN(C(=O)Cc1ccc(OC)c(OC)c1)c1nc(-c2cc(OC)ccc2OC)cs1,·,18µM,–,–,?,–
Cc1cccnc1C(NC(=O)C1CCN(CCCOc2ccc(F)cc2)CC1)c1ccccc1 (stereo not drawn),·,?,–,·,21µM,·
CSc1nc2c(c(=O)[nH]1)C(c1cccc(F)c1F)CC(=O)N2 (stereo not drawn),–,–,·,–,–,–
Cc1ccc(S(=O)(=O)c2nnn3c2nc(NC2CCN(Cc4ccccc4)CC2)c2ccccc23)cc1C,–,12µM,–,–,5.8µM,–
CC(C)c1ccc(NC(=O)C2(C)Cc3c(-c4ccc(N(C)C)cc4)ccnc3O2)cc1 (stereo not drawn),·,?,–,·,16µM,·
CCCC1C(=O)Nc2ccccc2N1C(=O)c1cccc(C)c1 (stereo not drawn),·,–,–,–,–,–
SMILES,TDP1 block,TDP1 cell CPT,PLK1 PBD block,VDR inh,DT40 TDP1 no CPT,GCN5L2 inh
Cc1cc(C(=O)CSc2nc(N)cc(N)n2)c(C)n1-c1cccc(F)c1,–,?,?,–,?,–
CNc1ccc(Br)cc(C(=O)/C=C/c2cccc(OC)c2OC)c1=O,–,–,–,–,–,–
NC(CCc1ccccc1)c1csc(Nc2ccccn2)n1 (stereo not drawn),·,?,–,·,?,·
COC(=O)C[C@@H]1OC[C@H](CO)N1S(=O)(=O)c1ccc(C)cc1,·,–,–,·,–,·
O=C(CCc1nc(-c2ccccc2F)no1)NCCN1CCN(Cc2ccccc2)CC1,–,18µM,–,–,?,–
O=C(NC(c1ccc(Cl)cc1)c1ccsc1)C1CCN(Cc2ccc(Oc3ccccc3)cc2)CC1 (stereo not drawn),·,2.59µM,–,·,2.59µM,·
Cc1ccc(-c2cc(C(=O)N/N=C/c3cccnc3)c3ccccc3n2)cc1C,·,8.2µM,–,–,8.2µM,·
COc1ccc(C(=O)NCC(=O)N=Nc2c(O)n(Cc3ccccc3)c3ccccc23)cc1OC,–,?,–,–,16µM,–
CCc1nc2c(OCc3ccc(C(F)(F)F)cc3)cccn2c1N(C)C(=O)c1ccco1,·,?,–,·,?,·
Cc1ccc(S(=O)(=O)N(C)c2ccc(OCC(=O)Nc3ccc(C(=O)N(C)C)cc3)cc2)cc1C,–,?,–,–,18µM,–
CC(C)c1csc(CN2CCC(C(=O)Nc3cccc(-c4ccco4)c3)CC2)n1,·,?,–,·,18.4µM,·
COc1ccc(CC(N)c2csc(NC(=O)Nc3ccccc3C(C)(C)C)n2)cc1 (stereo not drawn),·,?,–,·,?,·
Cc1cccc(-n2c(SCc3ccc([N+](=O)[O-])cc3)nnc2-c2c[nH]c3ccccc23)c1,–,?,–,–,?,–
COc1ccc2oc(-c3cccc(NC(=O)c4cc([N+](=O)[O-])ccc4N4CCOCC4)c3)nc2c1,–,13µM,·,–,?,–
CCOC(=O)C1CCCN(C(=O)Cn2ncn3c(cc4sc(CC)cc43)c2=O)C1 (stereo not drawn),–,21µM,·,–,?,–
Cc1ccc(CCNC(=O)CSCc2nc(-c3ccc(C)cc3)oc2C)cc1,–,–,·,–,?,–
O=C(/C=C/c1ccco1)Nc1ccccn1,–,3.3µM,–,–,3.3µM,–
NC(=O)c1ccsc1NC(=O)CCc1ccccc1,·,?,–,–,?,–
CC(C)c1ccc(C(=O)NN2C(=O)C3CCCCC3C2=O)cc1 (stereo not drawn),–,–,–,–,–,–
CC(C)c1ccc(NS(=O)(=O)c2ccc3[nH]c(=O)ccc3c2)cc1,–,?,·,–,?,–
CN(C)Cc1csc(Nc2ccc(C(=O)c3ccccc3)cc2)n1,·,18µM,–,·,?,·
c1ccc(CNc2ncncc2-c2ccoc2)cc1,·,?,·,50µM,?,–
